Experimental findings from the supplement of paper PMC10933113 are described below.

Structures can show the parent of a compound that is named as a salt. ± gives the uncertainty stated by the source.

The experiment deals with THP-1. Nature of the experiment: CD86 surface expression induction over DMSO control (% over DMSO); higher = stronger dendritic cell activation. The note with it: exposure time: 24 h. How it is done:
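hCLAT-like CD54 and CD86 surface expression on THP1 cells after 24 h exposure at a single concentration (highest non-cytotoxic concentration, or 100-200 µM if not cytotoxic). Flow cytometry (iQue) was run on 5,000 live cells.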
As to `O=C(/C=C/C=C/c1ccc2c(c1)OCO2)N1CCCCC1` [Piperine] (100 µM), the “CD86 surface expression induction” value was -4.64 ± 6.3.
As for `CCCCCCCCCCCC(=O)NCCCN(C)C` [N-[3-(Dimethylamino)propyl]dodecanamide] (200 µM), the figure is 43.4 ± 63; as for `N=C1C=CC(=C(c2ccc(N)cc2)c2ccc(N)cc2)C=C1` [C.I. Basic Red 9 monohydrochloride] (10 µM), -3.84 ± 5; as for `O=C1OC(OC(=O)c2cccnc2Nc2cccc(C(F)(F)F)c2)c2ccccc21` (stereo not given) [Talniflumate] (100 µM), -7.81 ± 1.
Consider `O=C(Oc1ccccc1)c1cccc(C(=O)Oc2ccccc2)c1` [Diphenyl isophthalate] (200 µM), for which the “CD86 surface expression induction” value was found to be 1.84 ± 5.6.
As for `COC(=O)Nc1nc2cc([S+]([O-])c3ccccc3)ccc2[nH]1` (stereo not given) [Oxfendazole] (100 µM), the figure is 13.3 ± 2.3.
The result for `Nc1ccc(/N=N/c2ccccc2)c(N)n1` [Phenazopyridine hydrochloride] (100 µM) reads -8.42 ± 5.7.
As to `O=[N+]([O-])c1cc(Cl)c(Cl)c(Cl)c1Cl` [2,3,4,5-Tetrachloronitrobenzene] (10 µM), the “CD86 surface expression induction” value was -3.95 ± 2.5.
The result for `Cc1ccc(O)c2ncccc12` [Tiliquinol] (10 µM) reads 43.2 ± 60; that for `C=CC(=O)OCCn1c(=O)n(CCOC(=O)C=C)c(=O)n(CCOC(=O)C=C)c1=O` (10 µM), 14.2 ± 10; that for `CN(C)c1ccc(C(=C2C=CC(=[N+](C)C)C=C2)c2ccccc2)cc1` [Malachite green oxalate*] (10 µM), 195 ± 53.
The result for `CN(C)c1ccc(SC#N)cc1` [4-(Dimethylamino)phenylthiocyanate] (10 µM) reads -14.3 ± 7; that for `Nc1ccc(Nc2ccccc2)cc1` [N-Phenyl-1,4-benzenediamine] (200 µM), 44.2 ± 39; that for `Sc1nc2ccccc2s1` [2-Mercaptobenzothiazole] (100 µM), -1.26 ± 3.2.
As for `C=CC(C)(CCC=C(C)C)OC(=O)CC(C)C` (stereo not given) [Linalyl isovalerate] (200 µM), the figure is 4.35 ± 0.78; as for `Oc1ccc(/C=C/c2cc(O)cc(O)c2)cc1` [Resveratrol] (100 µM), -3.05 ± 3.9.
Regarding `C=CCOC(=O)/C=C\C(=O)OCC=C` [Diprop-2-en-1-yl (2Z)-but-2-enedioate] (203 µM), the “CD86 surface expression induction” value is 29.9 ± 1.4.
The result for `O=c1n(CC2CO2)c(=O)n(CC2CO2)c(=O)n1CC1CO1` (stereo not given) [Triglycidyl isocyanurate] (10 µM) reads 0.85 ± 1.2.
Take `O=C1c2cccc(O)c2C(=O)c2c(O)cccc21` [Danthron] (100 µM): the “CD86 surface expression induction” value worked out at 6.93 ± 0.81.
`O=C(CCCCCCC(=O)Nc1ccccc1)NO` [Vorinostat (SAHA)] (100 µM): the “CD86 surface expression induction” value amounted to 5.02 ± 4.
As for `C=CC(=O)OCCOC(=O)CCC(=O)O` [4-[2-(Acryloyloxy)ethoxy]-4-oxobutanoic acid] (200 µM), the figure is -12.9 ± 36; as for `Cc1occc1S` [2-Methyl-3-furanthiol] (200 µM), 33 ± 9.3; as for `O=[N+]([O-])c1cc(N(CCO)CCO)ccc1NCCO` (200 µM), -7.47 ± 11.
For `CC1=C(/C=C/C(C)=C\C=C\C(C)=C\C(=O)O)C(C)(C)CCC1` [9-cis Retinoic acid] (100 µM), the “CD86 surface expression induction” value was 5.14 ± 16.
As for `CCCCCCCCCCCCCCCC[N+](C)(C)Cc1ccccc1` [Benzylhexadecyldimethylammonium chloride] (10 µM), the figure is 57.5 ± 17.
`NC(=O)n1c(O)c(C(=O)c2cccs2)c2cc(Cl)ccc21` [Tenidap*] (200 µM): the “CD86 surface expression induction” value was 98.4 ± 52.
As for `O=C(CS)Nc1ccccc1` [Thioglycolic acid anilide] (300 µM), the figure is 34.4 ± 2; as for `CC(O)C#CC(C)O` (stereo not given) [Hex-3-yne-2,5-diol] (10 µM), 0.05 ± 2.9.
As for `CC(C)C[C@H](NC(=O)[C@H](Cc1ccccc1)NC(=O)c1cnccn1)B(O)O` [Bortezomib] (10 µM), the figure is 107 ± 8.1; as for `CO[C@@]12[C@H](COC(N)=O)C3=C(C(=O)C(C)=C(N)C3=O)N1C[C@@H]1N[C@@H]12` [Mitomycin C] (100 µM), 60.5 ± 16; as for `O=C(NS(=O)(=O)/C=C/c1cccs1)c1ccc(F)cc1Br` (200 µM), -2.46 ± 4.
The result for `CCC(=O)C=Cc1ccc(OC)cc1` [1-(4-Methoxyphenyl)-1-pentene-3-one] (200 µM) reads 6.83 ± 10; that for `c1ccc(-c2ccccn2)nc1` [2,2'-Dipyridyl] (200 µM), 0.3 ± 28; that for `COC(=O)Nc1nc2cc(Sc3ccccc3)ccc2[nH]1` [Fenbendazole] (100 µM), -18.1 ± 26.
Consider `CCCCCCCC/C=C\CCCCCCCC(=O)N(C)CC(=O)O` [Oleyl sarcosine] (100 µM), for which the “CD86 surface expression induction” value was -14.4 ± 36.
As for `O=C(O)c1cc(O)c2ccccc2c1O` [1,4-dihydroxy-2-naphthoic acid*] (10 µM), the figure is 290 ± 51.
For the compound `CC(=O)C1(C)CC2=C(CCCC2(C)C)CC1C` (stereo not given) (100 µM), the “CD86 surface expression induction” value was determined as 9.62 ± 13.
As for `CO[C@@H]1[C@H](OC(=O)/C=C/C=C/C=C/C=C/C(=O)O)CC[C@]2(CO2)[C@H]1[C@@]1(C)O[C@@H]1CC=C(C)C` [Fumagillin] (100 µM), the “CD86 surface expression induction” value was -0.42 ± 8.1.
Regarding `c1ccc2cc3c(ccc4ccccc43)cc2c1` [Benz(a)anthracene] (200 µM), the “CD86 surface expression induction” value was -20.1 ± 26.
The result for `COc1cc(/C=C2\CCC/C(=C\c3ccc(O)c(OC)c3)C2=O)ccc1O` [Cyclovalone] (10 µM) reads -7.37 ± 5.9.
